This is an account of results in PubChem BioAssay.

Activity calls are given as the source filed them.

Test [1] can be described thus: E. coli DRC41 culture turbidity changes, primary screen, E. coli filamentation inducer project, strain DRC41, OD650, 48 h (AID 1152).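 Further: E. coli MC1000 strain DRC41 lacking acrAB efflux pump and sulA.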 The following applies: E. coli DRC41 (acrAB sulA), higher = more signal, called active from +8 up or from −8 down.
A short description of test [2]: small-molecule binders of probe aLefty1, primary screen, biochemical, small-molecule microarray, 635/667 nm fluorescence (AID 1153).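 Further: score merges spot fluorescence with signal-to-noise ratio from the scanned slide images.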 The following applies: higher = more signal.
The nature of test [3]: PSAC antagonists in infected red cells, primary screen, cell-based, P. falciparum Indochina, OD700, 1 h (AID 1154). Conditions: P. falciparum Indochina infected RBC osmotic lysis, higher = more signal, called active from +8 up or from −8 down.
Test [4] can be described thus: PSAC antagonists in infected red cells, primary screen, cell-based, P. falciparum Indochina, OD700, 2 h (AID 1155).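 Further: lysis reports solute entry through the parasite surface anion channel PSAC; channel blockers reduce lysis of infected cells.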 The following applies: P. falciparum Indochina infected erythrocytes, osmotic lysis OD700; higher = more signal, called active from +8 up or from −8 down.
Test [5] is described as follows: osmotic lysis modulators in infected erythrocytes, primary screen, PSAC antagonist project, cell-based, P. falciparum Indochina, OD700, 3 h (AID 1156). The following applies: higher = more signal, called active from +8 up or from −8 down.
Test [6] can be described thus: PSAC antagonists in infected red cells, primary screen, cell-based, P. falciparum Indochina, OD700, 18 h (AID 1157). Conditions: P. falciparum Indochina infected erythrocytes, osmotic lysis OD700, 18 h; higher = more signal, called active from +8 up or from −8 down.
The nature of test [7]: modulators of S6 phosphorylation in cells, primary screen, cell-based, A549, cytoblot, luminescence, serum-stimulated (AID 1158).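 Further: serum-stimulated A549 lung adenocarcinoma cells; signal is phosphorylated S6 detected by cytoblot immunostaining with HRP secondary.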 Conditions: A549 phospho-S6 cytoblot, 5 h, higher = more signal.
In test [8] the target is NADPH oxidase 2 (Homo sapiens) (UniProt P04839). Briefly: NOX2-dependent H2O2 signal modulators, primary screen, NOX inhibitor project, cell-based, HEK293-NOX2, PMA-stimulated, Amplex Red fluorescence (AID 1159). Further: test concentration not given here. The following applies: 45 min, higher = more signal, called active from +8 up or from −8 down.
Test [9] concerns the target NADPH oxidase 4 (Homo sapiens) (UniProt Q9NPH5). The experiment in a line: NOX4-dependent H2O2 signal modulators, primary screen, NOX inhibitor project, cell-based, HEK293-NOX4, tetracycline-induced, Amplex Red fluorescence (AID 1160). The following applies: 45 min, higher = more signal, called active from +8 up or from −8 down.
The target in test [10] is NADPH oxidase 5 (Homo sapiens) (UniProt Q96PH1). The experiment in a line: NOX5-dependent H2O2 signal modulators, primary screen, NOX inhibitor project, cell-based, HEK293-NOX5, Amplex Red fluorescence (AID 1161). Conditions: HEK293-NOX5, ionomycin, 45 min, higher = more signal.
NADPH oxidase 5 (Homo sapiens), sequence (Q96PH1 whole entry, looked up): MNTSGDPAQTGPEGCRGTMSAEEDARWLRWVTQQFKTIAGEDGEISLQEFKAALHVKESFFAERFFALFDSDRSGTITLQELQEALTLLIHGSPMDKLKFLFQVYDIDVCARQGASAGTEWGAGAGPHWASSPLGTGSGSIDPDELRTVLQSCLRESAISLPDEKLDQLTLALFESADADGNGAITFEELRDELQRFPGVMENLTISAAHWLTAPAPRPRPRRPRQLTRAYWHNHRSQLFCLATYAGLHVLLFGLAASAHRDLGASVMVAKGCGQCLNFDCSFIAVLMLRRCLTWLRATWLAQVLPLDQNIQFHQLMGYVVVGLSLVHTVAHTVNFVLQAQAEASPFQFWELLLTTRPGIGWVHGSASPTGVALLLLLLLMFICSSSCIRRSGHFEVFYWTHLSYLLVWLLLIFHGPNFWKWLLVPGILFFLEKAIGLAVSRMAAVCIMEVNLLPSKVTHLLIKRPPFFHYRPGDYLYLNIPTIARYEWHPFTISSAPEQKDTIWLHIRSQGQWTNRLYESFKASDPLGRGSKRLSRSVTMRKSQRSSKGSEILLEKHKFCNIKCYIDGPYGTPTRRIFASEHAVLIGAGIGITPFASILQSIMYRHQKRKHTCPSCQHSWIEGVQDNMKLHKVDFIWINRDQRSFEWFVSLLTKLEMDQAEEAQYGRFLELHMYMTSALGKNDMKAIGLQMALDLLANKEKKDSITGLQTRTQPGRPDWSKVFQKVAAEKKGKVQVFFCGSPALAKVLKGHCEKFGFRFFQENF

NADPH oxidase 2 (Homo sapiens), sequence (P04839 whole entry, looked up): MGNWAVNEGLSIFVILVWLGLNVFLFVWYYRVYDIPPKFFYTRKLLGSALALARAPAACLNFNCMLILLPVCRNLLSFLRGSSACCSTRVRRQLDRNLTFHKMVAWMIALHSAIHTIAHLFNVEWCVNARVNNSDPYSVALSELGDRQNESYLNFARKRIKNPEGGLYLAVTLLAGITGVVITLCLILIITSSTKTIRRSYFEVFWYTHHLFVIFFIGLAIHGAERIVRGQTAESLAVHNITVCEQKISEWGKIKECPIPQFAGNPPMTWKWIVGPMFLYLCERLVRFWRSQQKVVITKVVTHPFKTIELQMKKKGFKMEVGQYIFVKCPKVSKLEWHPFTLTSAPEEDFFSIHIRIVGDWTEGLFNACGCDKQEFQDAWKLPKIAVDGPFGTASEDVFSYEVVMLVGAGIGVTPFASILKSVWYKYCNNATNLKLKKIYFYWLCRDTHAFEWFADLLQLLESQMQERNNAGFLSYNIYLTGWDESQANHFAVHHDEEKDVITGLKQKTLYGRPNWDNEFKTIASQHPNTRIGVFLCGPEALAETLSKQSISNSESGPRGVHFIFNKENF
NADPH oxidase 4 (Homo sapiens), sequence (Q9NPH5 whole entry, looked up): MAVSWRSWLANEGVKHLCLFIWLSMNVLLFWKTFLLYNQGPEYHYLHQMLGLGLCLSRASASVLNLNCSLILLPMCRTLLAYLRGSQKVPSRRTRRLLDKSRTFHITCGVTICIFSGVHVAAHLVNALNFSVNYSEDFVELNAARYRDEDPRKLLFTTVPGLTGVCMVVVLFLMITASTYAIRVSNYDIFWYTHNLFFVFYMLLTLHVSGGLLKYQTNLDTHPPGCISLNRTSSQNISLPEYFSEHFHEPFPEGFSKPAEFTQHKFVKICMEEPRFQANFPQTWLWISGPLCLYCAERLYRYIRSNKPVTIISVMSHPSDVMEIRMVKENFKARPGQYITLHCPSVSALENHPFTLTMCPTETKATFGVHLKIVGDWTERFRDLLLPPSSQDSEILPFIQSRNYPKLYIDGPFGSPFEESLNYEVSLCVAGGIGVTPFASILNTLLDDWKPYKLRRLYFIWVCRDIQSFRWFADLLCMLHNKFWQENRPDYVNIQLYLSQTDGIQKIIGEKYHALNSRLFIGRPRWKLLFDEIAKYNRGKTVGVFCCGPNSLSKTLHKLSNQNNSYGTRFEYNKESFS

In the case of `COc1ccc([C@H]2OC[C@@H]3C[C@@H](Cc4ccccc4)C(=O)N32)cc1`, the z-score in test [1] was -0.783 (inactive); in test [3] it was 2.1 (inactive); in test [4], 0.0371 (inactive); in test [5], -0.59 (inactive); in test [6] it was 0.308 (inactive); in test [7], -0.597. Moreover, the z-score was 1.25 (inactive) in test [8], 0.524 (inactive) in test [9] and -0.604 in test [10]. In test [2], this compound displayed a composite z-score of 0.25.
As to `CCCC[C@@H]1C[C@H]1[C@@H](NC(=O)C(C)(C)C)c1ccc(C(F)(F)F)cc1`, the z-score was -2.06 (inactive) in test [1]; 5.74 (inactive) in test [3]; 0.367 (inactive) in [4]; 1.01 (inactive) in [5]; -1.37 (inactive) in [6]; 2.6 in test [7]. Besides, the figures for the z-score in test [8], in [9] and in [10] were -4.58 (inactive), -4.44 (inactive) and -5.62, respectively. In test [2], this compound yielded a composite z-score of 0.718.
Consider `COc1cc(COC(C)=O)ccc1OC(C)=O`, for which the z-score in [1] was 3.19 (inactive); in [3], -1.49 (inactive); in test [4], -0.983 (inactive); in [5] it was -1.76 (inactive); in [6], -2.3 (inactive); in test [7], 1.29. The z-score was -4.55 (inactive) in [8], -0.433 (inactive) in test [9] and -0.154 in [10]. For the same compound, the composite z-score in test [2] was 0.383.
Consider `COCCOC(=O)N1C(=O)[C@@]2(c3cc(C#CCCO)ccc31)[C@H](C(N)=O)[C@H]1C(=O)O[C@H](c3ccccc3)[C@H](c3ccccc3)N1[C@@H]2c1ccc(O)cc1`, for which the z-score in test [1] was -0.903 (inactive); in [3], 2.44 (inactive); in test [4], 0.213 (inactive); in [5], -0.458 (inactive); in test [6] it was -0.0317 (inactive); in [7] it was -0.237. Moreover, the results for the z-score in test [8], in test [9] and in [10] were 0.463 (inactive), 0.561 (inactive) and 0.728, respectively. In test [2], this compound showed a composite z-score of -0.15.
With `COC(=O)[C@@]1(Cc2ccc(OC)cc2)[C@@H]2C(=CC(=O)[C@H]2CC(=O)C(=O)N2CCCC2)CN1C(=O)c1ccccc1`, the z-score was -0.97 (inactive) in test [1]; 5.48 (inactive) in [3]; 0.368 (inactive) in [4]; 1.51 (inactive) in test [5]; 1.18 (inactive) in [6]; 0.0866 in test [7]. Further, the z-score in [8] is 0.143 (inactive); in test [9] it was 1.54 (inactive); in test [10], 1.14. In [2], the composite z-score worked out at 0.114.
Regarding `CC(CO)N1C(=O)[C@@H]2C3C(=O)OCCC/C=C\[C@H]3OC23C=CCN(C(C)(C)C)C(=O)[C@@H]13` (stereo not given in full), the z-score was 0.458 (inactive) in test [1]; 0.943 (inactive) in test [3]; 0.752 (inactive) in test [4]; 2.51 (inactive) in test [5]; 0.477 (inactive) in test [6]; -0.0054 in test [7]. The z-score was 0.89 (inactive) in test [8], -0.437 (inactive) in test [9] and 0.886 in [10]. Further, in [2], the composite z-score was -0.0984.
Consider `CC1CC/C=C\[C@H]2OC34C=CCN(C(C)(C)C)C(=O)[C@H]3N(CCO)C(=O)[C@@H]4C2C(=O)O1` (stereo not given in full), for which the z-score in test [1] was 0.583 (inactive); in [3], 2.16 (inactive); in [4], 0.518 (inactive); in test [5] it was -0.474 (inactive); in test [6], 0.31 (inactive); in [7], 0.615. The z-score in [8] was 1.36 (inactive); in test [9], 0.126 (inactive); in [10], 2.57. Further, in test [2], the composite z-score is -0.0611.
Consider `COCC(=C=CC[C@@H](O)c1cccc(OCCO)c1)C[C@@H](O)c1ccccn1`, for which the z-score in test [1] was 0.335 (inactive); in test [3], 12 (active); in [4] it was 1.42 (inactive); in [5], 0.97 (inactive); in test [6], 0.675 (inactive); in test [7], -0.613. Besides, the z-score in test [8] is 1.96 (inactive); in [9], 0.744 (inactive); in [10], 0.254. Further, in [2], the composite z-score is 0.0903.
As for `CN1C(=O)C2C=CC(C(O)c3ccco3)N(Nc3ccccc3)C2C1=O` (stereo not given), the z-score was -1.63 (inactive) in [1]; 0.233 (inactive) in [3]; 0.742 (inactive) in test [4]; -0.283 (inactive) in test [5]; 1.34 (inactive) in test [6]; -1.2 in test [7]. Also, the z-score in test [8] was -1.76 (inactive); in test [9], -3.72 (inactive); in [10] it was -2.54. In [2], this compound returned a composite z-score of 0.335.
With `[N-]=[N+]=Nc1ccccc1[C@@H]1OC(c2ccc(OCCCO)cc2)=N[C@]1(CCS(=O)(=O)c1ccccc1)C(N)=O`, the z-score is 0.307 (inactive) in [1]; 29.1 (active) in test [3]; 26.1 (active) in test [4]; 1.26 (inactive) in [5]; 5.2 (inactive) in test [6]; 0.0742 in test [7]. The z-score in [8] was -1.8 (inactive); in test [9], 2.14 (inactive); in test [10] it was 0.903. The composite z-score in [2] was determined as 0.572.
For the compound `CCOC(=O)C[C@H]1[C@H](OC(=O)c2ccc(C(=O)c3ccccc3)cc2)[C@@H](NC(=O)c2ccccc2)c2cc(OCCCO)ccc2N1C(=O)Cc1ccc(OC)cc1`, the z-score in test [1] was -0.126 (inactive); in test [3], 3.37 (inactive); in [4], 0.656 (inactive); in test [5], -0.391 (inactive); in test [6], 0.259 (inactive); in test [7] it was -0.0114. Also, the z-score in test [8] was 0.924 (inactive); in [9] it was 0.983 (inactive); in [10], 1.45. This compound also yielded a composite z-score in [2] of -0.185.
`Cc1ccc(N2C(=O)c3ccccc3[C@@H](C(=O)NC3CC3)[C@@H]2c2ccc(CO)cc2)nc1`: the z-score in [1] is -0.0739 (inactive); in test [3] it was 1.92 (inactive); in test [4] it was -0.325 (inactive); in [5] it was 0.62 (inactive); in test [6], -0.0389 (inactive); in test [7], -0.179. In addition, the z-score in test [8] is 0.355 (inactive); in [9], -0.647 (inactive); in [10], -1.51. In test [2], this compound registered a composite z-score of -0.138.
As for `COC(=O)C(CC#Cc1ccc2c(c1)[C@]1(C(=O)N2)[C@H](C(=O)Nc2nc3ccccc3s2)[C@H]2C(=O)O[C@H](c3ccccc3)[C@H](c3ccccc3)N2[C@@H]1c1ccccc1OCCO)C(=O)OC`, the z-score is -0.839 (inactive) in [1]; 4.9 (inactive) in test [3]; 2.16 (inactive) in test [4]; -0.174 (inactive) in [5]; 1.69 (inactive) in test [6]; -0.333 in test [7]. The values for the z-score in test [8], in test [9] and in [10] were 1.28 (inactive), 0.252 (inactive) and 0.774, respectively. Besides, the composite z-score in [2] came to 0.284.
